From PubChem BioAssay AID463173 (ICCB-Longwood Screening Facility, Harvard Medical School, 2010) come the findings set out here.

Among all 52,000 compounds or so, about 4,300 (8.3%) were called active. Cut-off read from the data, not from the text of the source: active = survival mostly below about 52% (no sharp cut-off); inactive = mostly above about 56%. This excerpt belongs to a sample that is enriched for actives.

The experiment relates to DeltatarO mutant. Briefly: growth inhibition of S. aureus wild type versus tarO mutant, primary screen, teichoic acid synthesis inhibitors, RN4220, OD600 (AID 463173). Conditions: OD600, 18 h, stronger effect = lower value, concentration not given here.
`Cc1ccc(NC(=O)Cn2cc(C(=O)c3ccccc3)c3ccccc32)cc1`: the survival is 122% (inactive). On to `CCc1ccc(-n2nc(C)c3c2NC(=O)CSC3c2ccc(C(=O)OC)cc2)cc1` (stereo not given), for which the survival is 64% (inactive). Consider `O=c1c2ccccc2nc(/C=C/c2ccccc2F)n1-c1cccc(O)c1`, for which the survival is 2% (active). With `COC(=O)c1ccccc1NC(=O)c1cccn(Cc2cccc(Cl)c2)c1=O`, the survival was 73% (inactive).

On to `CSc1nc2ccccc2c(=O)n1-c1ccccc1C`, for which the survival is 95% (inactive). To `Cc1cccc(-n2c(CC3C(=O)Nc4ccc(C)cc43)nc3ccccc3c2=O)c1` (stereo not given) belongs 34% (active); to `O=C(Nc1nc2ccccc2s1)c1cccn(Cc2ccccc2)c1=O`, 83% (inactive). Regarding `Nc1c(C(=O)Nc2ccc(Br)cc2F)sc2nc3c(cc12)N1CCC3CC1`, the survival is 132% (inactive). As to `CC(c1ccccc1)n1cncc1C(=O)N1CCCC1=O` (stereo not given), the survival is 87% (inactive). To `Cc1ccc(OCC(=O)N2CCN(CCc3ccncc3)CC2)cc1` belongs 86% (inactive); to `Cc1ccc(C(C)C)c(OCC(=O)N2CCN(CCc3ccncc3)CC2)c1`, 42% (active); to `N#Cc1cccc(NC(=O)CSc2nc3c(cc2C#N)N2CCC3CC2)c1`, 88% (inactive). In the case of `CC(C)C(=O)N1N=C(c2cccnc2)CC1(O)C(F)(F)F` (stereo not given), the survival was 66% (inactive). Turning to `CCCCC12CN3CC(C)(CN(C1)C3c1ccccn1)C2=O` (stereo not given), the survival is 79% (inactive).

Regarding `O=c1c2ccccc2nc(/C=C/c2cccc3ccccc23)n1-c1ccc(Cl)cc1`, the survival is 78% (inactive).

On to `Cc1ccc(-c2nn3c(=O)cc(CN4CCN(C(=O)COc5ccc(C)c(C)c5)CC4)nc3s2)cc1`, for which the survival was 81% (inactive). With `CC(=O)c1ccc(NC(=O)c2sc3nc4c(cc3c2N)N2CCC4CC2)cc1`, the survival is 98% (inactive).

In the case of `CN1CCc2nc3sc4c(=O)[nH]c(=O)[nH]c4c3cc2C1`, the survival was 79% (inactive). For `Cc1ccc(OCC(=O)N2CCN(CCc3ccncc3)CC2)cc1C`, the survival is 53% (inactive). For `COc1ccc(Br)cc1CN1CCN(C(=O)Cc2ccccc2)CC1`, the survival was 73% (inactive). In the case of `O=c1c2ccccc2nc(/C=C\c2ccc(F)cc2)n1-c1ccccc1F` it was 94% (inactive); in that of `COC1=CC23CCN(C)C(Cc4ccc(OC)c(O)c42)C3=CC1=O` (stereo not given), 84% (inactive); in that of `Cc1cc(OCC(=O)N2CCN(CCc3ccncc3)CC2)ccc1Cl`, 49% (inactive).

Turning to `CN1C(=O)C(Cc2cccs2)C(=O)N(C)C1=O`, the survival is 80% (inactive).

For `Cc1cccc(-n2c(/C=C/c3cn(C)c4ccccc34)nc3ccccc3c2=O)c1`, the survival is 21% (active). To `CCNCC1(c2ccc(OC)c(OC)c2)CCCC1` belongs 94% (inactive); to `CC(C)c1ccc(OCC(=O)N2CCN(CCc3ccncc3)CC2)cc1`, 44% (active). `COc1ccc(-c2nc(CN3C(=O)CN=C(c4ccccc4)c4ccccc43)c(C)o2)cc1OC`: the survival is 97% (inactive). Turning to `COc1ccc(-c2nc(CN3C(=O)CN=C(c4ccccc4Cl)c4cc(Cl)ccc43)c(C)o2)cc1OC`, the survival was 63% (inactive). For `Cc1cc(C)cc(-n2c(/C=C/c3cccc(F)c3)nc3ccccc3c2=O)c1`, the survival is 83% (inactive).

Turning to `O=C(COc1cccc(Cl)c1)N1CCN(CCc2ccncc2)CC1`, the survival was 47% (active). For `COc1ccc(C2(CN)CCOCC2)cc1`, the survival was 88% (inactive). On to `O=C1CN=C(c2ccccc2)c2cc(Cl)ccc2N1Cc1ccc(Cl)cc1`, for which the survival is 66% (inactive). To `CCc1nc2ccccc2c(=O)n1-c1cccc(OC)c1` belongs 91% (inactive). Regarding `COc1ccc(C2CC(=O)Oc3c2c(=O)oc2ccccc32)c(OC)c1OC` (stereo not given), the survival was 75% (inactive). For `Nc1c(C(=O)Nc2ccc(OC(F)(F)F)cc2)sc2nc3c(cc12)N1CCC3CC1`, the survival is 99% (inactive). Turning to `CSc1ncc(C(=O)Nc2ccc(Cl)cc2C(=O)c2ccccc2)c(C)n1`, the survival is 98% (inactive). With `CN1CCN(c2csc3ccc(F)cc3c2=O)CC1`, the survival is 98% (inactive).

For `COC(=O)CC1=C(C(=O)OC)C2(C(=O)Nc3ccc(F)cc32)C(C#N)=C(N)O1` (stereo not given), the survival was 65% (inactive).

In the case of `Cc1c(C(c2ccc(F)cc2)c2c(O)c3ccccc3oc2=O)c(=O)n(-c2ccccc2)n1C` (stereo not given), the survival was 89% (inactive). Turning to `COc1cc(OC)cc(C(=O)Nc2ccc(Cl)cc2C(=O)c2ccccc2Cl)c1`, the survival is 171% (inactive). To `O=c1c2ccccc2nc(/C=C/c2ccccc2)n1-c1ccccc1F` belongs 69% (inactive); to `COc1ccccc1C1SCC(=O)Nc2c1c(C)nn2-c1cccc(C)c1` (stereo not given), -1% (active). In the case of `O=C(Nc1ccc(Br)cc1C(=O)c1ccccc1Cl)c1ccccc1F` it was 52% (inactive); in that of `Cc1cccc(-c2nc(CN3C(=O)CN=C(c4ccccc4)c4ccccc43)c(C)o2)c1`, -2% (active).

In the case of `C=CCN1C(=O)CN=C(c2cccs2)c2c1sc1c2CCC1`, the survival was 92% (inactive).

In the case of `CCN(CC)CCSc1nc2ccccc2c(=O)n1-c1ccc(Cl)cc1`, the survival is 148% (inactive). For the molecule `O=C(Nc1ccc(Br)cc1C(=O)c1ccccc1Cl)c1ccc(Br)cc1`, the survival is 144% (inactive). As for `O=C(COc1ccccc1[N+](=O)[O-])N1CCN(CCc2ccncc2)CC1`, the survival is 90% (inactive). For `COc1ccc(-c2nc(CN3C(=O)CN=C(c4ccccc4)c4ccccc43)c(C)o2)cc1`, the survival is 84% (inactive). `Cc1cccc(-n2c(-c3ccco3)nc3ccccc3c2=O)c1`: the survival was 94% (inactive). Take `COc1ccc(NC(=O)CN2C(=O)CN=C(c3ccccc3)c3ccccc32)c(OC)c1`: the survival is 99% (inactive). Turning to `Cc1cccc(-n2c(/C=C/c3ccccc3O)nc3ccccc3c2=O)c1`, the survival was 0% (active). On to `CC(C)(C)c1ccc(OCC(=O)Nc2ccc(Cl)cc2C(=O)c2ccccc2)cc1`, for which the survival is 70% (inactive). In the case of `Cc1c(C(c2ccc(Br)cc2)c2c(O)c3ccccc3oc2=O)c(=O)n(-c2ccccc2)n1C` (stereo not given) it was 49% (active); in that of `Cc1ccc(-n2c(/C=C/c3cccc4ccccc34)nc3ccccc3c2=O)cc1`, 77% (inactive). For the molecule `N#Cc1cc2c(nc1SCC(=O)Nc1cccc(C(F)(F)F)c1)C1CCN2CC1`, the survival was 4% (active). To `COc1ccc(OC)c(C(c2c(O)c3ccccc3oc2=O)c2c(C)n(C)n(-c3ccccc3)c2=O)c1` (stereo not given) belongs 56% (inactive); to `Cc1ccc(-n2c(/C=C\c3ccc(F)c(F)c3)nc3ccccc3c2=O)c(C)c1`, 98% (inactive). For `COc1ccc2c(c1OC)C(=O)OC2C1c2cc3c(cc2CCN1C)OCO3` (stereo not given), the survival was 69% (inactive).

In the case of `N#CC(C#N)=Cc1ccc(Sc2ccccc2)o1`, the survival is 72% (inactive). For `O=C1CC(=O)N(c2ccccc2)C(=O)N1c1ccccc1`, the survival was 90% (inactive). In the case of `CC(C)OC12Oc3ccccc3C=C1N1CCC2CC1` (stereo not given) it was 80% (inactive). To `COc1ccc(-n2c(/C=C\c3ccccc3F)nc3ccccc3c2=O)c(OC)c1` belongs 89% (inactive); to `Cn1cc(/C=C/c2nc3ccccc3c(=O)n2-c2ccccc2)c2ccccc21`, 77% (inactive). `Cc1cccc(C)c1OCC(=O)Nc1ccc(Cl)cc1C(=O)c1ccccc1`: the survival is 17% (active). In the case of `Cc1ccccc1-n1c(/C=C/c2c(C)[nH]c3ccccc23)nc2ccccc2c1=O` it was 18% (active); in that of `C=C1N2CCC(CC2)C1(O)c1ccc(C)cc1` (stereo not given), 44% (active); in that of `CCC(C)c1c(O)[nH]c(=S)[nH]c1=O` (stereo not given), 82% (inactive). Consider `CCCCCn1c(=O)c(C(=O)Nc2ccccc2S(N)(=O)=O)c(O)c2ccccc21`, for which the survival was 0% (active). `Cc1ccc(-n2c(/C=C/c3ccccc3)nc3ccccc3c2=O)cc1C`: the survival was 78% (inactive).

Regarding `O=C(Nc1ccc(F)c(Cl)c1)N(Cc1ccc2c(c1)OCO2)C1CCN(Cc2ccccc2)CC1`, the survival is 68% (inactive). Turning to `O=C(Nc1ccc(Cl)cc1C(=O)c1ccccc1)c1ccccc1Br`, the survival was 24% (active). `O=c1c2ccccc2[nH]c(=S)n1-c1ccccc1`: the survival is 90% (inactive).

`CCc1ccc(NC(=O)c2cccn(Cc3cccc([N+](=O)[O-])c3)c2=O)cc1`: the survival is 89% (inactive). As to `O=C1NC(=S)NC(=O)C1C1CCCCC1`, the survival was 74% (inactive). Consider `COc1ccc(C(=O)Nc2ccc(Cl)cc2C(=O)c2ccccc2)c(OC)c1`, for which the survival is 2% (active). Turning to `Cc1[nH]c2c(C)cccc2c1CCN`, the survival was 37% (active). Regarding `COc1ccc(OC)c(NC(=O)Cn2cc(C(=O)c3ccccc3F)c3ccccc32)c1`, the survival was 70% (active). In the case of `Cc1cc(N)n(C2CCN(C)CC2)n1` it was 94% (inactive); in that of `Cc1n[nH]c(C)c1CCN`, 80% (inactive); in that of `O=C1CC(=O)N(C2CCCCC2)C(=O)N1`, 77% (inactive). In the case of `COc1ccccc1CN1CCN(C(=O)COc2cccc(C)c2)CC1`, the survival was 162% (inactive). As for `O=c1c2ccccc2nc(/C=C\c2ccccc2F)n1-c1ccc(O)cc1`, the survival is 67% (inactive). As to `Cc1cc(C)cc(OCC(=O)Nc2ccc(Cl)cc2C(=O)c2ccccc2)c1`, the survival was 82% (inactive). In the case of `O=c1c2ccccc2nc(/C=C\c2cccc(Br)c2)n1-c1ccc(O)cc1`, the survival is 100% (inactive). As to `CCCCn1c(=O)c(C(=O)NC)c(O)c2ccccc21`, the survival was 99% (inactive). Regarding `Cc1cccc(-n2nc(C)c3c2NC(=O)CSC3c2ccccc2Cl)c1` (stereo not given), the survival was 43% (active).

Consider `O=C(Cn1cc(C(=O)c2ccccc2)c2ccccc21)Nc1ccc(Br)cc1`, for which the survival is 48% (inactive). `CC1(C)CC(NC(=O)CN2CCCC2=O)CC(C)(C)N1`: the survival was 79% (inactive). As to `Cc1cccc(-n2c(/C=C\c3cccc(Br)c3)nc3ccccc3c2=O)c1`, the survival is 113% (inactive).

As to `CC(C)(C)c1ccc(C(=O)Nc2ccc(Cl)cc2C(=O)c2ccccc2)cc1`, the survival was 6% (active). To `CCOC(=O)CC1=C(C(=O)OCC)C2(C(=O)N(C)c3ccccc32)C(C#N)=C(N)O1` (stereo not given) belongs 0% (active); to `Cc1ccc(Cn2cccc(C(=O)Nc3cc([N+](=O)[O-])ccc3C)c2=O)cc1`, 82% (inactive). In the case of `Cc1ccnc(NS(=O)(=O)c2ccc(N=Cc3c(O)n(C)c(=O)n(C)c3=O)cc2)n1`, the survival is 93% (inactive).
